The text below walks through data of PubChem BioAssay (NCATS).

Values without a mark were called inactive. Records with an inconclusive call do not appear. Activity calls are given as the source filed them. Unless noted, calls follow the shape of the dose curve; as a rule, active = well fitted curve in the direction sought with a large enough effect; inconclusive = small, poorly fitted or top-dose-only effect, or another doubt; inactive = no such curve, though single readings can be large; an effect the other way counts as inactive or inconclusive.

One experiment relates to JEG-3. As to the kind of experiment: Primary qHTS to identify gynecologic anti-cancer compounds using libraries of approved drugs and bioactive compounds (AID 1345084). Also: nearly all actives have a fitted effect of over 55% in size. Also: potency is read from the fitted curve at half-maximal effect. Conditions: Gynecologic cancer cell panel viability, ATPlite luminescence, 48 h; series mostly up to 57.5 µM. A digest of the protocol: (§1)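 ATP-based viability (ATPlite), 1,000 cells/well, 16 h pre-incubation, 48 h compound at 37 C, 5% CO2, 15 min RT before read.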
(qHTS replaces the single test concentration by a dilution series.)

Another experiment has as its system Tov-21-G. The experiment is described as above. Conditions: Gynecologic cancer cell panel viability, ATPlite luminescence, 48 h; series mostly up to 57.5 µM. A digest of the protocol: as §1
For the next experiment, the system named is Tov112D. The description is as above. The conditions noted are these: Gynecologic cancer cell panel viability, ATPlite luminescence, 48 h; series mostly up to 57.5 µM. A digest of the protocol:
as §1

A further experiment concerns PA-1. The experiment is described as above. Conditions: Gynecologic cancer cell panel viability, ATPlite luminescence, 48 h; series mostly up to 57.5 µM. A digest of the protocol:
as §1

The subject of another experiment is SKOV3. The description is as above. The conditions noted are these: Gynecologic cancer cell panel viability, ATPlite luminescence, 48 h; series mostly up to 57.5 µM. A digest of the protocol:
as §1
A general note: Cellular ATP, detected with luciferase, serves as a proxy for viable cell number.

Experiment [1] in a line: Drug repurposing screens with cells derived from glioblastoma tumor samples (AID 1345199). Also: nearly all actives have a fitted effect of over 40% in size. Also: potency is read from the fitted curve at half-maximal effect. As to activity, negative = cell killing: % is scaled to controls: 0 for no effect and ±100 for the full control effect. Conditions: GBM patient neurospheres viability, ATP luminescence, 48 h. A digest of the protocol:
(§2)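 Four patient lines of CD133+ GBM neurospheres were screened at several concentrations; hits were retested in those lines plus three slower-growing GBM lines, using 48-hour treatment and ATP-based viability.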

Another experiment relates to astro. The experiment is described as above. The conditions noted are these: viability, ATP luminescence, 48 h; series mostly up to 45.9 µM. A digest of the protocol:
as §2

The test system of the next experiment is OV90. As to the kind of experiment: Primary qHTS to identify gynecologic anti-cancer compounds using libraries of approved drugs and bioactive compounds (AID 1345084). Also: nearly all actives have a fitted effect of over 55% in size. Also: potency is read from the fitted curve at half-maximal effect. Conditions: Gynecologic cancer cell panel viability, ATPlite luminescence, 48 h; series mostly up to 57.5 µM. A digest of the protocol:
as §1

Experiment [2] addresses Nuclear receptor subfamily 1 group I member 2 (Rattus norvegicus) (UniProt Q9R1A7). As to the kind of experiment: qHTS assay for small molecule activators of the rat pregnane X receptor (rPXR) signaling pathway (AID 651751; call rule not given here; also: 0% is about no effect). Conditions: rPXR reporter cells, luciferase (One-Glo), 24 h.
The nature of experiment [3]: qHTS assay for small molecule activators of the human pregnane X receptor (PXR) signaling pathway (AID 720659; call rule not given here; also: 0% is about no effect).
Setting [4] is: at 45.9 µM (top of the series), tumour line B.
The mark [5] stands for this setting: at 20 µM (top of the series), tumour line C.
The mark [6] stands for this setting: at 21.2 µM (top of the series), tumour line B.
[7] abbreviates: at 46.1 µM (top of the series), tumour line C.
The mark [8] stands for this setting: at 21.2 µM (top of the series), tumour line D.
[9] abbreviates: at 21.3 µM (top of the series), tumour line A.
Where [10] appears, read: at 45.9 µM (top of the series), tumour line D.
Where [11] appears, read: at 46 µM (top of the series), tumour line A.

Sequence of Nuclear receptor subfamily 1 group I member 2 (Rattus norvegicus) (Q9R1A7 whole entry, looked up): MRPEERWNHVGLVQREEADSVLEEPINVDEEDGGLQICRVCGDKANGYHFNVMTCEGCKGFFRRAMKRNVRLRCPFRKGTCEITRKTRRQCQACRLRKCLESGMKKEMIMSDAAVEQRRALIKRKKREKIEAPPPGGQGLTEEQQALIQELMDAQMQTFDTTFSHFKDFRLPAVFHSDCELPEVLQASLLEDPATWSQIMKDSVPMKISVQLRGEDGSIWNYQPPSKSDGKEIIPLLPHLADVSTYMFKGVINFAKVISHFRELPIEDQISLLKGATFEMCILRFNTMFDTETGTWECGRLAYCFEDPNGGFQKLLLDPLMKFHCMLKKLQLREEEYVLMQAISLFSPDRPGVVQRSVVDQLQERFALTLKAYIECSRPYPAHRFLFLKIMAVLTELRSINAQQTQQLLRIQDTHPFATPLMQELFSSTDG

Regarding `Nc1ccn([C@@H]2O[C@H](CO)[C@@H](O)C2(F)F)c(=O)n1`, the Potency entry in the experiment with JEG-3 and in the experiment on Tov-21-G was “inactive” in each case. Further, in the experiment on Tov112D, the Potency is 0.178 µM (active).

For the compound `CCN(CC)CCOC(=O)C(c1ccccc1)C1CCCCC1` (stereo not given), the Potency entry in the experiment on JEG-3, with PA-1, with SKOV3, in the experiment on Tov-21-G, in the experiment with Tov112D and in the experiment with astro was “inactive” in each case. The activity, negative = cell killing in experiment [1] (setting [4]) was -15%. The Potency in [1] (tumour line A) was 20 µM (active).

`CCCCOc1cc(C(=O)NCCN(CC)CC)c2ccccc2n1`: the Potency result in the experiment on JEG-3, in the experiment with Tov112D and with astro was “inactive” throughout. Besides, the activity, negative = cell killing is 9.91% in experiment [1] (setting [5]) and -15.3% in experiment [1] (setting [6]). The Potency in experiment [1] (tumour line A) was 3.98 µM (active).

Take `COc1cccc(CCc2ccccc2OCC(CN(C)C)OC(=O)CCC(=O)O)c1` (stereo not given): the Potency entry in the experiment on JEG-3, in the experiment on PA-1, in the experiment on SKOV3, in the experiment on Tov-21-G and with Tov112D was “inactive” each time.

In the case of `C[C@@H](CN(C)C)CN1c2ccccc2Sc2ccccc21`, the Potency entry with JEG-3, in the experiment on PA-1, with Tov-21-G, in the experiment on Tov112D and in the experiment on astro was “inactive” in each case. For the same compound, the Potency is 17.8 µM (active) with SKOV3 and 8.91 µM (active) in experiment [1] (tumour line A). Moreover, the activity, negative = cell killing in [1] (setting [5]) is 31.6%; in [1] (setting [6]) it was -28.5%.

Consider `O=c1c(-c2ccccc2)c1-c1ccccc1`, for which the Potency result in the experiment on JEG-3 and in the experiment with Tov-21-G was “inactive” in each case. In the experiment on astro, the Potency was 12.6 µM (active).

In the case of `CN1CCC(=C2c3ccccc3Sc3ccccc32)CC1`, the Potency entry in the experiment with JEG-3, with PA-1, in the experiment with Tov-21-G and in the experiment on Tov112D was “inactive” throughout. The Potency in the experiment with astro is 11.2 µM (active).

On to `CN(C)CC/C=C1\c2ccccc2Sc2ccc(Cl)cc21`, for which the Potency result in the experiment on JEG-3, with PA-1 and with Tov-21-G was “inactive” in each case. Moreover, the activity, negative = cell killing in [1] (setting [7]) was -26.8%. The Potency is 6.31 µM (active) in [1] (tumour line A), 11.2 µM (active) in experiment [1] (tumour line D) and 22.4 µM (active) in the experiment with astro.

As for `CC1(C)O[C@@H]2C[C@H]3[C@@H]4CCC5=CC(=O)CC[C@]5(C)[C@@]4(F)[C@@H](O)C[C@]3(C)[C@]2(C(=O)CCl)O1`, the Potency entry in the experiment with JEG-3, in the experiment on PA-1, in the experiment with SKOV3, in the experiment on Tov-21-G, with Tov112D and in the experiment with astro was “inactive” each time. The activity, negative = cell killing in experiment [1] (setting [5]) is -1.51%; in experiment [1] (setting [6]) it was -4.88%; in experiment [1] (setting [8]), 2.26%; in experiment [1] (setting [9]) it was 3.38%.

Consider `CCC(C(=O)OCCN(CC)CC)c1ccccc1` (stereo not given), for which the Potency result in the experiment with OV90, in the experiment with PA-1, with SKOV3, in the experiment on Tov-21-G, in the experiment with Tov112D and in the experiment with astro was “inactive” each time. The activity, negative = cell killing is -10.7% in [1] (setting [4]), 13.4% in experiment [1] (setting [10]), -28.5% in experiment [1] (setting [11]) and 0.404% in experiment [1] (setting [7]).

As for `Oc1ccc(Cl)cc1Sc1cc(Cl)ccc1O`, the Potency result in the experiment on OV90 and with SKOV3 was “inactive” throughout. Moreover, the Potency in the experiment on astro was 7.94 µM (active).

On to `N[C@@H](Cc1cnc[nH]1)C(=O)O`, for which the activity, negative = cell killing in [1] (setting [4]) is -11.3%; in experiment [1] (setting [10]), -9.45%; in [1] (setting [7]) it was -12.5%. The Potency entry with astro was “inactive”.

Consider `CC(=O)N(O)CCCCCNC(=O)CCC(=O)N(O)CCCCCNC(=O)CCC(=O)N(O)CCCCCN`, for which the Potency with OV90 was 6.31 µM (active). Moreover, the Potency entry with SKOV3, in the experiment on Tov-21-G and in the experiment with astro was “inactive” throughout. Besides, the activity, negative = cell killing in [1] (setting [5]) is 5.11%; in experiment [1] (setting [6]), -16.9%; in experiment [1] (setting [8]) it was -9.85%; in experiment [1] (setting [9]), -22.8%.

With `CN(C)/N=N/c1nc[nH]c1C(N)=O`, the Potency entry in the experiment on JEG-3 and in the experiment on astro was “inactive” throughout. For the same compound, the activity, negative = cell killing is -24.8% in [1] (setting [4]), -1.38% in [1] (setting [10]), -11.7% in experiment [1] (setting [11]) and -12% in [1] (setting [7]). Also, in [2], the max response was -2.27%. Besides, in experiment [3], the compound was classed as inactive.

With `CC[C@H](C)C(=O)O[C@H]1CCC=C2C=C[C@H](C)[C@H](CC[C@@H]3C[C@@H](O)CC(=O)O3)[C@H]21`, the Potency in the experiment on astro is 2 µM (active).

Regarding `C[N+]1(CCCCC[N+]2(C)CCCC2)CCCC1`, the activity, negative = cell killing in experiment [1] (setting [4]) is 0.364%; in experiment [1] (setting [10]), -0.863%; in experiment [1] (setting [11]), -3.4%; in [1] (setting [7]), -6.31%. In the experiment with astro, the Potency entry is “inactive”.
